This is part of a sample that, as a whole, favours compounds with a hit. Of some 83,000 tested, about 20% had one in any assay.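 Single-concentration screen, 48 h exposure, 96-well plates. Endpoint: percent growth. Below 10 = active.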 A number with no mark means an inactive call. Active and inactive are the calls of the source.
System: OVCAR-5 ovarian
Assay: NCI-60 one-dose screen, 48 h (100 = growth as untreated, 0 = no growth, -100 = all killed)
Conditions: 10 µM unless noted
Description: Growth inhibition of the OVCAR-5 human tumor cell line is measured as a screen for anti-cancer activity. Cells are grown in 96 well plates and exposed to the test compound for 48 hours. Compounds are tested at a single concentration, which is 10^-5 M for most compounds. The reported endpoint is percent growth (GI% or GIPRCNT), where numbers from 0 - 100% represent growth inhibition, and numbers from -100% - 0 represent cell death. For example, a value of 40 represents 60% growth inhibition. A value of 0 means no net growth occurred over the course of the experiment. A value of -40 indicates 40% of cells at the beginning of the experiment died by the end of the experiment. A value of -100 means all cells are dead at the end of the experiment.
NCI-60 Human Tumor Cell Lines Screen was performed using the standard one-dose NCI protocol, which is described in more detail at https://dtp.cancer.gov/discovery_development/nci-60/default.htm.
Compounds with GIPRCNT values below 10 were considered active. Activity score was based on GIPRCNT using the following formula: […]
Score is 0 for GIPRCNT values of 100 or above, 50 for GIPRCNT values of 0, and 100 for GIPRCNT values of -100.

Question: For CCOC(=O)CC1CSC(N/N=C/c2ccc(O)cc2)=N1 (stereo not given), which growth is on record?
Answer: The growth was 100%.

Question: O=[N+]([O-])c1ccc(N/N=C\c2cc(Cl)ccc2O)nc1 was tested. Which growth did it give?
Answer: The growth was 88.8%.

Question: With CSc1nn2c(-c3cc4cc(Br)ccc4oc3=O)ccnc2c1C#N as the molecule, how does the growth read?
Answer: Its growth is 112%.

Question: Which growth does the source give for CN(C)c1ccc(Cc2cc(-c3ccccc3)nn(C/C(=N/O)c3ccccc3)c2=O)cc1 here?
Answer: The growth was 89.7%.

Question: How did the growth turn out when CCN1C(=O)N(CC)C2C1NC(=S)N2/N=C/C=C/c1cccs1 (stereo not given) was run?
Answer: Its growth is 33%.

Question: How did the growth turn out when CCOC(=O)C1=C(c2ccccc2)N=C2N(c3ccccc3)N=C(C(C)=O)N2C1c1ccc(Br)cc1 (stereo not given) was run?
Answer: The growth was 104%.

Question: How did the growth turn out when Cc1ccc2nc(/C=C/c3ccc(N(C)C)cc3)cc(C)c2c1 was run?
Answer: The growth was 73.1%.

Question: COc1cc(NC(=O)c2cncnc2Nc2ccc3c(ccn3Cc3cccc(F)c3)c2)cc(OC)c1 was tested. Which growth did it give?
Answer: Its growth is 71.7%.

Question: CC(C)(C)n1cc(-c2ccnc(NCCNS(=O)(=O)c3ccc(C(F)(F)F)cc3)c2)c(-c2ccccc2)n1 was tested. Which growth did it give?
Answer: The growth was 108%.

Question: With COc1ccc(C(c2cc(OC)c(OC)c(OC)c2)n2cncn2)cc1O (stereo not given) as the molecule, how does the growth read?
Answer: Its growth is 73%.

Question: With c1ccc(Cn2cc3c(c2)-c2nc(Nc4ccccc4)ncc2CC3)cc1 as the molecule, how does the growth read?
Answer: The growth was 82.8% [100 µM].

Question: How did the growth turn out when N#C/C(Sc1nc2sc3c(c2c(=O)n1Cc1ccccc1)CCCC3)=C1/SC=C(c2ccc(Cl)cc2)N1c1ccccc1 was run?
Answer: The growth was 83.7%.

Question: With O=C(OCC(O)(CO)C(=O)NC12CC3CC(CC(C3)C1)C2)c1ccc(Cl)cc1 (stereo not given) as the molecule, how does the growth read?
Answer: Its growth is 100%.

Question: Which growth does the source give for COc1ccc(Cn2cc(C(=O)N=Nc3c(O)[nH]c4ccc(Br)cc34)nn2)cc1 here?
Answer: The growth was 106%.

Question: With CCOc1ccccc1NC(=O)CCC(=O)OC as the molecule, how does the growth read?
Answer: The growth was 110%.

Question: CCCn1cnc2c(c1=N)C(c1ccc(Cl)cc1)c1sc3c(F)cccc3c1O2 (stereo not given) was tested. Which growth did it give?
Answer: The growth was 81.6%.

Question: Which growth does the source give for N#CC1=C(N)Oc2c(ccc3cccnc23)C1c1ccccc1 (stereo not given) here?
Answer: The growth was 56.3%.

Question: Which growth does the source give for CCN(CC)CCCNC(=O)c1c2c(n3ccccc13)C(=O)c1ncccc1C2=O here?
Answer: Its growth is -8.93% (active).

Question: Which growth does the source give for COC(=O)c1c(C(=O)OC)c2ccc3c4ncccc4ccc3n2c1C(=O)c1ccc(C)cc1 here?
Answer: Its growth is 87.1%.

Question: With COc1cc(-c2ccc(-c3ccc(C(=N)N)s3)s2)cc(OC)c1OC as the molecule, how does the growth read?
Answer: The growth was 64.6%.

Question: With Cc1cccc(C)c1NC(=O)Nc1ccccc1 as the molecule, how does the growth read?
Answer: The growth was 72.2%.

Question: For Cc1nn(C)c2ncnc(Nc3ccccc3Br)c12, which growth is on record?
Answer: The growth was 99.6%.

Question: For CC1(C)CC[C@]2(CO)CC[C@]3(C)C(=CC[C@@H]4[C@@]5(C)CCNCC(C)(C)[C@@H]5CC[C@]43C)[C@@H]2C1, which growth is on record?
Answer: The growth was 81.8%.

Question: How did the growth turn out when CSc1nc(CC(C)C)c(C#N)c(=O)n1C was run?
Answer: Its growth is 74.7%.

Question: How did the growth turn out when Nc1ncc(-c2ccc3ncnc(N4CCc5cc(F)c(Cl)cc54)c3c2)cc1C=O was run?
Answer: The growth was 9.67% (active).

Question: C=CCNc1ccc2c3c(cccc13)C(=O)N(CC=C)C2=O was tested. Which growth did it give?
Answer: Its growth is 92%.

Question: With O=C1CCC(C(=O)N/N=C/c2ccc([N+](=O)[O-])cc2)N1 (stereo not given) as the molecule, how does the growth read?
Answer: The growth was 105%.

Question: Which growth does the source give for O=c1c(Cc2ccc(F)cc2)cc(-c2ccccc2)nn1C/C(=N/O)c1ccccc1 here?
Answer: The growth was 66.9%.

Question: Which growth does the source give for CN(C)CC1C(=O)O[C@H]2[C@H]1CC/C(COC(=O)NCc1ccc(Cn3c(=O)sn(CCCI)c3=O)cc1)=C\CC[C@@]1(C)O[C@@H]21 (stereo not given in full) here?
Answer: Its growth is 105%.

Question: For CC(C)C(=O)Nc1ncc(C(=O)NCCN(Cc2ccccc2)C(=O)c2ccc(S(=O)(=O)Nc3ccccc3)cc2)s1, which growth is on record?
Answer: The growth was 97.7%.

Question: For CC(C)=CC(=O)C1C(=O)c2ccccc2C1=O, which growth is on record?
Answer: The growth was 97.3%.

Question: With CCN1CCN(CCOc2ccc(CNc3ccc4nc(CCC5CCCCC5)[nH]c4c3)cc2)CC1 as the molecule, how does the growth read?
Answer: Its growth is 58.7%.

Question: For C#CCOc1ccc(C2=NN(C)C3N=C(Cl)c4ncn(C)c4N23)cc1OCC#C (stereo not given), which growth is on record?
Answer: The growth was 82.6%.

Question: Which growth does the source give for CCOC(=O)CC1C(CNC(=O)NC)OC(n2cnc3c(NC(=O)Nc4ccccc4)ncnc32)C1O[Si](C)(C)C(C)(C)C (stereo not given) here?
Answer: The growth was 99.6%.

Question: CC(CN)[C@@H]1CC[C@]2(CO)CC[C@]3(C)[C@H](CC[C@@H]4[C@@]5(C)CCC(NCCO)C(C)(C)[C@@H]5CC[C@]43C)[C@@H]12 (stereo not given in full) was tested. Which growth did it give?
Answer: Its growth is 84.2%.

Question: With O=C(CSc1nnc(-c2ccc(Cl)c(Cl)c2)n1-c1ccccc1)Nc1ccc(C(=O)/C=C/c2ccc(Cl)cc2)cc1 as the molecule, how does the growth read?
Answer: The growth was 96.8%.

Question: Which growth does the source give for COc1ccc(C2=NN3C(C2)c2cc(Br)ccc2OC3c2ccncc2)cc1 (stereo not given) here?
Answer: Its growth is 88.4%.

Question: How did the growth turn out when COC1CC(O)C2=C(CC3C(/C(C)=C\CC=C(C)C)CCC3(C)O2)C1=O (stereo not given) was run?
Answer: The growth was 114%.

Question: COc1ccc(C(=O)C2OC3=C(C(=O)CC(C)(C)C3)C2c2cccc(Oc3ccccc3)c2)cc1 (stereo not given) was tested. Which growth did it give?
Answer: Its growth is 97.6%.

Question: For O=C(CNc1ncco1)Nc1ccc(S(=O)(=O)c2ccc(NC(=O)CNc3ncco3)cc2)cc1, which growth is on record?
Answer: The growth was 28.5%.
